Data from the supplement of paper PMC3334620.
In all, about 33,000 sequences were measured (“E-score (-0.5 to 0.5)”: median about -0.041, highest 2% from about 0.37 on). The sample as a whole holds a higher share of the highest values than the screen did.

Molecular target: T1, Ecm22 (UniProt Q05958)
T1 sequence: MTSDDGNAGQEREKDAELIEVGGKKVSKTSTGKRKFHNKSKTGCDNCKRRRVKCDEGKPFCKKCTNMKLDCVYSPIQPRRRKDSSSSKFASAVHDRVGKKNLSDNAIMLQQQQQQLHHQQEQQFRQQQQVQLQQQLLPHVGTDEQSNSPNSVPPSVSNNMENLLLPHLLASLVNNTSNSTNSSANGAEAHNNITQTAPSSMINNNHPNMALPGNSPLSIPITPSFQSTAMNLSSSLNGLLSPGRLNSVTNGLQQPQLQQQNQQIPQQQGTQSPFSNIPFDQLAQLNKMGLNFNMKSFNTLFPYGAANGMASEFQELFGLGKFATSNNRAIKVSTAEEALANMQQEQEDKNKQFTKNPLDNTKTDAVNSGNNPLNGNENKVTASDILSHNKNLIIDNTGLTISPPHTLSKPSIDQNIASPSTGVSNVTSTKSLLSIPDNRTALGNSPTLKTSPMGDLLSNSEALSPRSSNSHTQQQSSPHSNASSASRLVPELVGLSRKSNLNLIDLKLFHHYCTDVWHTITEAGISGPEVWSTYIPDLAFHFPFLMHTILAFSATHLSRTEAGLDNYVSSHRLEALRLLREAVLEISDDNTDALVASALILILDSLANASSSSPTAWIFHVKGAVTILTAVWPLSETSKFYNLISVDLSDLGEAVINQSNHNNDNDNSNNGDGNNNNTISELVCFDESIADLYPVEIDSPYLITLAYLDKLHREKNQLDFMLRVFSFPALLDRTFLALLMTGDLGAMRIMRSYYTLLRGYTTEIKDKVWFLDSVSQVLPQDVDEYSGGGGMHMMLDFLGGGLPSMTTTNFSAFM
Experiment: PBM E-score (8-mer binding enrichment) (E-score (-0.5 to 0.5)); higher = stronger / more preferred TF binding
Settings: protein concentration: 200 nM; construct: GST-full length
Protocol: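 Universal 'all 10-mer' protein binding microarrays (Agilent AMADID 015681) probed with GST-tagged S. cerevisiae TFs (full-length or DBD) made by in vitro transcription/translation (PURExpress), about 100-200 nM. Bound TF was detected with fluorescent anti-GST. Each ungapped 8-mer (which stands for itself and its reverse complement) is scored by the PBM enrichment score (E-score), a modified Wilcoxon-Mann-Whitney statistic from -0.5 to +0.5, computed with the Universal PBM Analysis Suite. Scale: above 0.35 generally sequence-specific binding.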

Sequence | PBM E-score
GTTACGAA | 0.404
GATATGCC | -0.108
GCGGTATA | -0.0371
CATCGTAC | 0.458
AACGTATC | 0.127
AGTTTAGC | -0.19
GCGTACGA | 0.448
CACGAATG | 0.052
AATTACGA | 0.361
ACACGACA | 0.233
AGGTCAGA | -0.204
AGCCGGAT | -0.0402
CCGTTCCC | 0.464
AACGATCT | 0.381
AGCGATAT | 0.222
CACGATTC | 0.244
AGCAGCCT | -0.102
AATTTGCT | -0.0782
ACTTACGG | 0.207
CGTACTGA | 0.32
ACTGCTAC | 0.00971
GGCGTAAA | 0.159
AACTGCGG | 0.0437
CTCTCGTA | 0.457
GCTACCTA | -0.156

Sequence | PBM E-score
AAGAACCT | -0.208
TCGCCCGA | -0.102
GTTCCGTA | 0.389
AGTCGTGA | 0.0257
GCACGTAC | 0.168
ACGTACCC | 0.295
CGTTCCGA | 0.444
AATTGCTA | -0.0544
CCGCCACA | -0.107
CTCTACGC | 0.00503
ATCGTACC | 0.479
CCGGTCTA | -0.0788
AGTAAAGA | -0.225
ACGACGTC | 0.393
GCCGAGAC | -0.0241
CCATACGA | 0.462
AGGAGTAT | -0.109
ATATAAAC | 0.212
CTACGGAA | 0.0649
CCACCAAA | -0.13
CCAGGGCA | -0.108
CCCCTAGC | -0.254
AAACGCTG | 0.0348
AGATACGA | 0.47
ACCGTTCT | 0.135

Sequence | PBM E-score
AGTAGTCG | 0.238
GATACAAA | 0.163
TACCGCAA | 0.0649
ACGAGGTC | 0.389
AACGTTCG | 0.217
CCACTCCG | 0.019
CGGATCGA | 0.219
ATGGGCCC | -0.157
ACTTACGA | 0.393
AGACGGCG | -0.0146
AGCGTTCA | -0.121
AGCGAGTA | 0.363
AGCTGCCA | -0.171
AATCGTTA | 0.269
AAAACGAG | 0.362
GATGAGGA | -0.0394
GTACGGTA | 0.385
TCCAGCGA | -0.115
ACGAACCG | 0.368
CACGAGCC | 0.143
CGCATACC | 0.16
AGCAAGTG | -0.181
CTTTCGGA | 0.0148
CGGCGACG | 0.0233
CGCGGTAA | 0.191

Sequence | PBM E-score
AAGAACGG | 0.243
CGGTACGC | 0.315
ACCGACAT | 0.217
CAGGCGCA | -0.24
CCATCGTA | 0.428
CGTTCCAG | 0.418
GGCCCGGA | -0.142
CGTACACG | 0.382
AACCGCGC | -0.0112
ATCCTGCC | -0.0749
CATTGTCG | 0.0896
AACTGCAT | -0.00243
CTGTTGCC | -0.265
ACAATAAT | -0.0625
GTAGCAGA | 0.0392
TCACCAAA | 0.0237
AATAAACT | -0.0489
AGAACGAG | 0.45
CAACGATC | 0.175
GTACGGAA | 0.4
AACGAGGT | 0.447
GTTAGACA | -0.137
ACGACGAT | 0.325
CGTTAAAA | 0.287
GCGAGGCA | 0.296

Sequence | PBM E-score
AACGACTC | 0.388
CGTTTAAC | 0.465
CCGTCGTA | 0.471
CGTCGTCA | 0.0778
AATTCTAT | -0.104
ATCGTAAT | 0.263
CACGAACC | 0.0995
ACATCTTG | -0.0408
GGACGAAA | 0.108
GTCGTAAA | 0.473
ATCTTTTC | -0.0858
AACATCAA | 0.0313
TCTACGAA | 0.312
AGTGCTGG | -0.152
GAGCTTAA | 0.0486
GGCGTACC | 0.279
CTCGCACC | 0.31
AGGAGCGA | 0.328
CCGTTAGA | 0.0314
AAGAGCTG | -0.264
CCAACGAG | 0.093
CAACGACC | 0.278
CCCGGTAC | 0.078
GTCATAGA | -0.115
ATTGCTTC | 0.0317

Sequence | PBM E-score
CACGACGG | 0.167
CGCCGTAC | 0.408
TGCGACAA | 0.141
AAACGGGG | 0.361
CTGTCGTC | 0.161
GATTCGGA | 0.171
ACCGTACC | 0.416
AACGAGTT | 0.41
CGCGTACA | 0.269
GGATCGGA | 0.159
AGATACGC | 0.196
GCTGCGAA | 0.0942
GTTCGTGA | 0.141
ACTACGGC | -0.0479
CCGTACCA | 0.423
GCGAGCTA | 0.248
GGTATTTA | -0.00022
ATGGAACC | -0.0738
CGCCGTAG | 0.119
GACGCCTA | -0.221
CTTTCGTC | 0.0061
CACGAACA | 0.177
ACGACGCT | 0.38
CCCTGGAC | -0.193
TAGAACCA | 0.00176

Sequence | PBM E-score
GTACGAAC | 0.475
CCCCCGAG | -0.231
ACGCAGGA | 0.108
TGTACGAA | 0.48
CCGACAAA | 0.0481
CCGAGTGA | 0.196
TGGACCCA | -0.131
AGCGGGAG | -0.188
CACGAAGG | 0.0498
CCATTCCA | -0.228
GCGACCGA | 0.218
GCGAACCA | 0.146
CCCTGATA | -0.194
GCGTACCA | 0.273
GGTACAGA | -0.0866
GCTGCATA | -0.114
GTTTACTA | 0.182
TCTTTACA | -0.132
CTTCGTCA | 0.117
ATAGTATC | 0.127
ACCCGTAG | -0.142
ACTTCACC | 0.0335
